# Experimental data reported in PubChem BioAssay (NCI).
# This is part of a sample that, as a whole, favours compounds with a hit. Of some 83,000 tested, about 20% had one in any assay.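 Method: cells in 96-well plates; compound added at one concentration; 48 h incubation; percent growth measured; values under 10 scored active.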 Values without a mark were called inactive. Active and inactive are the calls of the source.
# How the values were obtained:
# Assay in all cases: NCI-60 one-dose screen, 48 h (100 = growth as untreated, 0 = no growth, -100 = all killed)
# [1] = system: NCI-H23 lung; details: 10 µM unless noted
# [2] = system: NCI-H322M lung; details: 10 µM unless noted
# [3] = system: NCI-H460 lung; details: 10 µM unless noted
# [4] = system: HOP-92 NSCLC; details: 10 µM
# [5] = system: NCI-H522 lung; details: 10 µM
# [6] = system: A549/ATCC NSCLC; details: 10 µM unless noted
# [7] = system: 786-0 renal; details: 10 µM unless noted
# [8] = system: COLO 205 colon; details: 10 µM unless noted
# [9] = system: DU-145 prostate; details: 10 µM unless noted
# [10] = system: K-562 leukemia; details: 10 µM unless noted
# [11] = system: MALME-3M melanoma; details: 10 µM unless noted
# [12] = system: MDA-MB-231 breast; details: 10 µM unless noted
# [13] = system: RXF 393 renal; details: 10 µM unless noted
# [14] = system: SF-268 CNS; details: 10 µM unless noted
# [15] = system: SF-295 CNS; details: 10 µM unless noted
# [16] = system: SF-539 CNS; details: 10 µM unless noted
# [17] = system: UACC-257 melanoma; details: 10 µM unless noted
# [18] = system: M14 melanoma; details: 10 µM unless noted
# [19] = system: HOP-62 NSCLC; details: 10 µM unless noted
SMILES,growth [1],growth [2],growth [3],growth [4],growth [5],growth [6],growth [7],growth [8],growth [9],growth [10],growth [11],growth [12],growth [13],growth [14],growth [15],growth [16],growth [17],growth [18],growth [19]
COC(=O)c1ccc2[nH]c(O)c(C(=Nc3ccc(N(C)C(=O)CN4CCN(C)CC4)cc3)c3ccc(N)cc3)c2c1,70%,77.4%,105%,78.3%,75.5%,111%,63.9%,41.4%,96.8%,14%,83.5%,87.6%,56.7%,62.4%,99.1%,50.8%,125%,88%,–
Cc1ccc(OCCn2ccc(=O)n(CCOc3ccc(Cl)cc3C(=O)c3cc(C)cc(C)c3)c2=O)cc1,54.4%,84.1%,37.2%,45.9%,23.3%,41.7%,57.4%,–,73.3%,13.2%,51.9%,46.8%,41.5%,49.7%,51.1%,53.7%,64.3%,24.7%,–
COc1ccc(/C=C/C(=O)/C=C/c2cc3ccccc3[nH]c2=O)cc1,70.4%,109%,92.7%,89.8%,48.8%,51.3%,93.1%,55.8%,81.2%,4.13% (active),32.6%,64.5%,30.6%,47.8%,104%,–,74.8%,72.9%,–
C[C@]12C=CC(=O)C=C1[C@@H](F)C[C@@H]1[C@@H]2[C@@H](O)C[C@@]2(C)[C@H]1CC[C@]2(O)C(=O)CO,106%,113%,–,57.5%,118%,63.5%,108%,106%,95.1%,125%,81.8%,80.6%,126%,96.9%,123%,96.1%,96.1%,92.5%,104%
CC(O)CCC(C)[N+](=O)[O-] (stereo unspecified),111%,98.7%,109%,–,–,96.3%,101%,111%,111%,99.9%,106%,110%,119%,104%,–,99%,102%,106%,95.4%
N#CCCCCCCCCCCC#N,93.8%,114%,–,–,86%,93.3%,99.9%,111%,106%,103%,139%,105%,113%,109%,92%,108%,87.7%,103%,–
CC1(C)NC(=S)NC1=O,101%,107%,–,101%,116%,98%,100%,108%,116%,89%,106%,–,105%,111%,95.7%,111%,106%,98.5%,104%
O=C(Nc1ccc(-n2cc(-c3ccncc3)c(-c3ccc(Cl)c(O)c3)n2)cc1)c1cc(C(F)(F)F)cc(C(F)(F)F)c1,63.8%,116%,36.7%,–,–,52.2%,38.4%,70.1%,74.2%,29.7%,102%,46.3%,-42.6% (active),61.8%,25%,50.9%,63.2%,45.1%,53.9%
NNC(=S)N1N=C(c2cc3ccccc3o2)CC1c1c[nH]c2ccccc12 (stereo unspecified),56.4%,39.6%,24.7%,50.1%,42.6%,48.4%,22%,52.2%,50.9%,9.64% (active),–,41.6%,77.7%,29.6%,38.9%,57.9%,64.2%,52.1%,–
COc1ccc(C2=NN(C(=O)c3cc(-c4ccc(C)cc4)nc4ccccc34)C(c3cc(-c4ccccc4)nn3-c3ccccc3)C2)cc1 (stereo unspecified),90.4%,84.6%,74.5%,86.6%,82.9%,89.1%,95.6%,106%,91.2%,84.1%,–,99.1%,95.2%,77.1%,86.7%,105%,96.8%,83.4%,–
CCCCCCCCC(=O)Nc1ccc(O)cc1,92.3%,88.1%,105%,–,–,–,95.9%,94.9%,103%,91.2%,87.7%,92.1%,101%,92%,101%,88.9%,–,107%,–
Cn1cnc2nc[nH]c2c1=S,98.7%,101%,108%,75.2%,86.5%,–,101%,116%,112%,103%,98.8%,96.3%,110%,107%,99.4%,110%,96.5%,105%,–
COC(=O)CC(=O)C(=O)OC,103%,107%,104%,–,–,104%,95.2%,114%,108%,101%,107%,115%,104%,97.4%,–,102%,102%,–,103%
Br/C(=N\Nc1nn[nH]n1)c1ccccc1,98.9%,96.3%,105%,–,–,–,92.2%,104%,119%,110%,104%,96.4%,96.3%,114%,101%,96.7%,–,99%,98%
